Hits are enriched below; roughly 6.1% of the tested compounds scored in any of these assays.
VP16 counter: inhibits Gal4-VP16 luciferase reporter, ROR gamma counter-screen; Drosophila S2 Gal4-VP16 UAS-luciferase, luminescence, 20 h; Potency, µM (doses to about 53.6 µM), without a hit: at the highest dose activity, negative = inhibition, actives largely listed as inhibitors; 310,000 tested, 3.5% active; AID 2546;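 also: Gal4-VP16 expression switched on by copper sulfate through the metallothionein promoter; % is scaled to controls: 0 for no effect and ±100 for the full control effect; nearly all actives have a fitted effect of over 50% in size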
ATXN viability: viability counter-screen for ATXN expression inhibitors. S2 cells (HEK-293 line with an ATXN2-luciferase reporter) viability, CellTiter-Fluor protease fluorescence, 24 h. Potency, µM (highest dose often 56.7 µM), actives largely listed as cytotoxic. 400,000 tested, 0.49% active. AID 651635; also: nearly all actives have a fitted effect of over 40% in size
TGFb inhibitor: TGF-b pathway inhibition. HepG2 CAGA-GFP TGF-b/SMAD3 reporter, GFP fluorescence, 18 h; TGF-beta stimulated, 500 pg/mL final. Potency, µM (top dose mostly 46.1 µM), for inactives: top-dose activity, negative = inhibition, actives largely listed as inhibitors. 410,000 tested, 1.2% active. AID 588855; also: % is scaled to controls: 0 for no effect and ±100 for the full control effect; nearly all actives have a fitted effect of over 65% in size
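TGF-beta reporter screen: HEPG2 CAGA-GFP, 1% FBS, 500 pg/mL TGF-beta final, 18 h; per-cell GFP summed per well; curves fitted and categorized by class.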
RORgamma inh: blocks mouse ROR gamma transcriptional activity. P51450. Drosophila S2 Gal4-RORgamma UAS-luciferase reporter, 20 h. Potency, µM (top dose mostly 53.6 µM), for the others: at the top dose activity change, negative = inhibition, most hits filed as inhibitors. 310,000 tested, 5.4% active. AID 2551; also: % is scaled to controls: 0 for no effect and ±100 for the full control effect; nearly all actives have a fitted effect of over 60% in size
Target sequence (P51450 whole entry, looked up, the tested form may be a part): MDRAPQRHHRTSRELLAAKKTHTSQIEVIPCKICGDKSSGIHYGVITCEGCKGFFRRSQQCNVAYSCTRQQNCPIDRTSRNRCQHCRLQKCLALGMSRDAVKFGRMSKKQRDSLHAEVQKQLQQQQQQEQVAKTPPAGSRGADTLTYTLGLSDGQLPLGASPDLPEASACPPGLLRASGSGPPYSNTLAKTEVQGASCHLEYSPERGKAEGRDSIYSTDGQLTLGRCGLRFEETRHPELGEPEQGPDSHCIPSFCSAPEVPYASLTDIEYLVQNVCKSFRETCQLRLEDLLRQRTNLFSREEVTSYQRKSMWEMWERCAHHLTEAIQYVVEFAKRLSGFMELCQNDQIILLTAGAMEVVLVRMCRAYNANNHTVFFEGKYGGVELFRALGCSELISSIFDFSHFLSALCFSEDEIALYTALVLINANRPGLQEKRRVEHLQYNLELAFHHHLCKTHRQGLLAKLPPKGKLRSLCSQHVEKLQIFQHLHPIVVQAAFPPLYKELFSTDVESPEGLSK
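Using a luciferase readout, inhibitors were identified by reduced reporter activity in Drosophila cells coexpressing a copper-inducible Gal4–ROR gamma fusion and UAS-driven Photinus luciferase, incubated 20 hr after 700 uM copper sulfate.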
HepG2 tox: HepG2 cytotoxicity, counter-screen for TGF-b inhibitors | HepG2 CAGA-GFP viability, ATP luminescence, 18 h | Potency, µM (top dose mostly 46.1 µM), without a hit: at the highest dose activity change, negative = cytotoxicity, actives largely listed as cytotoxic | 410,000 tested, 0.76% active
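CellTiter-Glo luminescence gave cytotoxicity after 18 hours at 37 degrees C. The cells were HepG2 CAGA-GFP in 1% FBS DMEM, stimulated with 500 pg/mL TGF-beta after compound addition. %Activity was normalised to no-cell wells (complete cell-killing) and DMSO (no toxicity), and curves were fitted and classified.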
ATXN2 expr inh: reduces ATXN2 reporter expression in HEK-293 cells; HEK-293 ATXN2-luciferase reporter, luminescence, 24 h; Potency, µM (titrated, usually from 57 µM), for inactives: at the top dose activity change, negative = inhibition, most hits filed as inhibitors; 360,000 tested, 0.72% active; AID 1745845; also: % is scaled to controls: 0 for no effect and ±100 for the full control effect; nearly all actives have a fitted effect of over 55% in size
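ATXN2-luciferase reporter cells (luciferase flanked by upstream and downstream ATXN2 gene portions) were treated 24 h at 37 °C with compounds at up to 57 uM. SteadyGlo luminescence gave expression; GF-AFC fluorescence gave viability.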
Numbers without * were called inactive; i = inactive; u = inconclusive; x = no result given; ! = not confirmed by another sample; [ ] = dose if it differs, or a comment. Calls follow the shape of the dose curve; as a rule, active = well fitted curve in the direction sought with a large enough effect; inconclusive = small, poorly fitted or top-dose-only effect, or another doubt; inactive = no such curve, though single readings can be large; an effect the other way counts as inactive or inconclusive. Potency is read from the fitted curve at half-maximal effect.

SMILES | VP16 counter | ATXN viability | TGFb inhibitor | RORgamma inh | HepG2 tox | ATXN2 expr inh
Cc1cccc(Nc2nnc(SC/C(O)=C(\C#N)c3nc4ccccc4[nH]3)s2)c1 | 11µM* | i | u | 7.1µM* | -65% | 5%
O=C1Nc2ccccc2C1(c1ccc(O)cc1)c1ccc(O)cc1 | x | i | x | x | x | 18%
CCn1c(/C(C#N)=N/O)nc2ccccc21 | u | u | 17% | 8.9µM* | 4% | -3%
NC(=O)c1ccc(NC(=O)COC(=O)c2c3c(nc4ccccc24)/C(=C\c2cccs2)CCC3)cc1 | 5µM* | i | -43% | 4.5µM* | -28% | x
CCCCCN(C(=O)NC(=O)Nc1nncs1)S(C)(=O)=O | -1% | i | -1% | 11µM* | -3% | 15%
COc1ccc(-c2c(C)[nH]n3c(=O)c(Cc4ccccc4)c(C)nc23)cc1OC | u | i | -6% | 3.5µM* | -12% | -31%
COc1ccc(C(=O)OC/C(O)=C(\C#N)c2nc3ccccc3[nH]2)cc1S(=O)(=O)N1CCOCC1 | -10% | i | -25% | 13µM* | 7% | -4%
CCNc1ccc(Br)cc(C(=O)/C=C/c2ccccc2Cl)c1=O | x | u | 37% | x | -61% | 20µM*
CCCC(NCC(O)COc1ccc(-c2ccccc2)cc1)c1ccccc1 (stereo not given) | u | u | u | u | -110% | 19µM*
CC(=O)c1c(C)[nH]c(C(=O)Nc2nc(-c3ccc(Cl)cc3)cs2)c1C | u | i | -1% | u | 16% | u
Oc1ccccc1/C=N/Nc1cc(N2CCCC2)nc(N2CCCC2)n1 | u | u | -25% | 11µM* | -57% | -17%
COC(=O)c1c(SCC(=O)Nc2cccc(C(F)(F)F)c2)[nH]c2ccccc2c1=O | x | i | -10% | x | -21% | u
CC(C)[C@H](NC(=O)OC(C)(C)C)[C@@H](O)CC(=O)C(C)(C)C | -5%[10 µM] | x | x | 16%[10 µM] | x | x
CCOC(=O)Cc1cc(=O)[nH]c(Nc2nc3ccccc3o2)n1 | 16µM* | i | -9% | 10µM* | -16% | -7%
CCCc1c(C(=O)N/N=C/C(C)=C/c2ccccc2)nnn1-c1nonc1N | -8% | i | 7% | 12% | 6% | -7%
CC(C)C(=O)Nc1ccc2nc(SCCOc3ccccc3)sc2c1 | x | i | -1% | x | -12% | -2%
CO/N=C1/c2cc(OC)ccc2O[C@@H](c2cccc(OC)c2)[C@H]1O | -24%[10 µM] | x | x | u | x | x
CN1CCC2(CC1)N=C(c1ccc(F)cc1)C(=S)N2C(=O)c1ccc(C(C)(C)C)cc1 | u | u | u | 13µM* | -55% | 32µM*
COc1ccc(-c2cn3nc(N4CCC(C(=O)NCc5ccccc5F)CC4)sc3n2)cc1 | x | x | 0% | x | -9% | x
O=C(CSC(=S)N1CCOCC1)Nc1nccs1 | -6% | i | -11% | 0% | -1% | -1%
O/N=C/c1ccccc1Oc1ccccc1 | -7% | i | 2% | 0% | -29% | -34%
COC(=O)c1cc(=O)n(CCc2ccc(OC)cc2)c(=Nc2ccc(F)c(Cl)c2)s1 | 3% | u | u | 8% | -40% | u
S=c1[nH]nc(C2CCCCC2)n1/N=C/C=C/c1ccccc1 | 6.3µM* | i | u | 0.89µM* | -40% | -17%
CCCCNC(=S)NNC(=O)c1cc(-c2ccncc2)nc2ccccc12 | -19% | i | -13% | 11µM* | -21% | 3%
c1ccc2oc(C3=NNC(=NC4CC4)SC3)cc2c1 | 11µM* | i | u | 3.5µM* | -30% | u
SMILES | VP16 counter | ATXN viability | TGFb inhibitor | RORgamma inh | HepG2 tox | ATXN2 expr inh
COc1ccccc1-c1ccnc(-n2ncc(C(=O)NCc3cccc(C)n3)c2C)n1 | x | i | x | x | x | x
N#CC(=C(O)COC(=O)c1ccc2c(c1)OCCO2)c1nc2ccccc2[nH]1 | x | i | u | x | -52% | -10%
O=C(Nc1ccc(Br)cc1F)c1cc2nc(-c3ccco3)cc(C(F)(F)Cl)n2n1 | x | i | -4% | x | -3% | 4%
NC(=S)c1cnn2c(-c3cccc(C(F)(F)F)c3)ccnc12 | 10µM* | i | -10% | 4µM* | -3% | -11%
Cc1nc(NC(=S)NC(=O)COc2ccccc2Cl)ccc1Br | 7.1µM* | i | 4% | 7.1µM* | 0% | 4%
C=CCNC(=S)NNC(=O)C(CCCC)CC(C)O (stereo not given) | -5% | i | u | -29% | -2% | -5%
O=C1[C@H]2[C@H]3[C@H](O)[C@H](O)C/C(=N/OC[C@@H](O)COCc4ccco4)[C@H]3CC[C@@H]2C(=O)N1c1cccc(Oc2ccccc2)c1 | -15%[10 µM] | x | x | 11%[10 µM] | x | x
CC(=O)c1ccc(-c2cccc(-c3nc4ccccn4c3NC3CCCCC3)c2)cc1 | x | 16µM* | u | x | -25% | u
Cc1ccc2c(C)nc(SC(C(=O)c3ccccc3)c3ccccc3)nc2c1 (stereo not given) | 20µM* | i | 0% | u | 5% | 6%
COc1cccc(N2CCN(S(=O)(=O)c3ccc(-c4ccno4)cc3OC)CC2)c1 | x | i | -21% | x | 1% | 2%
O=C1c2ccccc2C(=O)c2c(/C=C/N3CCCCC3)ccnc21 | x | u | u | x | 3.5µM* | u
COc1ccc(F)c(CN2CCOc3ccc(CN4CCCCC4CO)cc3C2)c1 (stereo not given) | x | i | x | x | x | x
CC1(C(=O)NC(=S)N(CCC#N)c2ccccc2)CC1(Cl)Cl (stereo not given) | u | i | -19% | 13µM* | -15% | 2%
COC1=C(Nc2ccccc2)C(=O)c2ccccc2C1=O | -2% | u | 16µM* | 8% | -95% | -19%
CC(C)C(=O)NCCc1nc2ccccc2n1CCc1ccccc1 | -2% | i | 1% | -22% | 4% | -19%[11.3 µM]
O=C(NC(=S)Nc1ccc(Br)cn1)c1cncc(Br)c1 | -4% | i | u | 0.5µM* | -94% | 4%
O=S(=O)(NCC(Nc1ccc(Cl)cc1)c1ccccc1)c1ccccc1 (stereo not given) | u | x | u | 114% | 16µM*! | u
CCCCn1c(SCC(=O)Nc2ccc(OC)cc2)nc2ccc(N3CCOCC3)cc2c1=O | 10µM* | x | -9% | u | -22% | x
O=C(Cc1ccccc1)N/N=C/c1cccs1 | 5% | i | -12% | -11% | -18% | 33%
Cc1ccccc1Oc1ccccc1N | -5% | i | 2% | 7% | -1% | 8%
CC(C)(C)CC(C)(C)c1ccc(O)c(Cc2ccc(Cl)cc2Cl)c1 | u | 28µM* | u | u | -41% | 22µM*!
COc1ccc(C(=O)NNC(=O)c2ccc(C(C)(C)C)cc2)cc1 | -6% | i | 1% | 2% | -6% | 3%

Screens as filed in PubChem.
